40 compounds from PubChem BioAssay can be followed below.

Structures are written as SMILES. Where “and” joins values, the source holds several entries; their conditions need not be identical. Identical values can stand only once.

One test is described as follows: Primary imaging screen for DUSP6 inhibitors that restore phospho-Erk in transfected HeLa cells, chemical complementation (AID 609). To be noted: HeLa MKP-3 transfected, phospho-Erk imaging KS statistic; measured here: nuclear c-Myc green intensity z-score; at 10 µM; cells stimulated with TPA for 15 min.
Compound `CN1Cc2c(N)cccc2C(c2ccccc2)C1` (stereo not given) showed a z-score of 0.0925.

The compound `Cc1cn([C@H]2C=C[C@@H](CO)O2)c(=O)[nH]c1=O` yielded a z-score of 1.21.

For `COC(=O)c1ccc(N2C(=O)CC(N3CCN(C(=O)c4ccco4)CC3)C2=O)cc1` (stereo not given), the z-score was -0.422.

On to `C[C@H]1C[C@H]2[C@@H]3CCC4=CC(=O)C=C[C@]4(C)[C@@]3(Cl)[C@@H](O)C[C@]2(C)[C@@]1(O)C(=O)CO`, for which the z-score was -0.957.

The compound `CCCC1O[C@@H]2C[C@H]3[C@@H]4CCC5=CC(=O)C=C[C@]5(C)[C@H]4[C@@H](O)C[C@]3(C)[C@]2(C(=O)CO)O1` (stereo not given in full) returned a z-score of -0.532.

`CNCCC(Oc1ccc(C(F)(F)F)cc1)c1ccccc1` (stereo not given) came in with a z-score of 0.755.

`Clc1ccc(Cn2c(CN3CCCC3)nc3ccccc32)cc1`: the z-score was found to be 0.404.

`CC(C)NCC(O)COc1ccc(CC(N)=O)cc1` (stereo not given) registered a z-score of -0.177.

Compound `CC(C)C[C@H]1C(=O)N2CCC[C@H]2[C@]2(O)O[C@](NC(=O)[C@@H]3C=C4c5cccc6[nH]c(Br)c(c56)CC4N(C)C3)(C(C)C)C(=O)N12` (stereo not given in full) returned a z-score of -0.999.

On to `CCOC(=O)c1cc2c(=O)n3cccc(C)c3nc2n(CCc2ccccc2)c1=N`, for which the z-score was found to be 0.0077.

For `CC(=O)OCC1=C(C(=O)O)N2C(=O)[C@@H](NC(=O)Cc3cccs3)[C@H]2SC1`, the z-score is -0.0505.

The compound `Cc1cccc(Nc2ccccc2C(=O)O)c1C` registered a z-score of 0.675.

`CC(COc1ccccc1)N(CCCl)Cc1ccccc1` (stereo not given): the z-score amounted to 0.156.

On to `Cc1cc(C)nc(NS(=O)(=O)c2ccc(N)cc2)n1`, for which the z-score was determined as 0.0726.

Consider `COc1cc(C2C(C#N)=C(N)Oc3cc(N)ccc32)cc(OC)c1OC` (stereo not given), for which the z-score is -0.28.

`CN(C)CCCC1(c2ccc(F)cc2)OCc2cc(C#N)ccc21` (stereo not given) gave a z-score of -1.41.

For the compound `CCCc1cc(=O)[nH]c(=S)[nH]1`, the z-score is -0.47.

In turn, `CN(C)CCOC(C)(c1ccccc1)c1ccccn1` (stereo not given) gave a z-score of 0.211.

As for `CCCCNC(=O)NS(=O)(=O)c1ccc(C)cc1`, the z-score is -0.348.

Consider `CC(=O)[C@@]1(O)CC[C@H]2[C@@H]3C[C@H](C)C4=CC(=O)C=C[C@]4(C)[C@@]3(F)[C@@H](O)C[C@@]21C`, for which the z-score worked out at 0.132.

On to `O=C1NC(=O)C(c2ccccc2)(c2ccccc2)N1`, for which the z-score was -0.248.

With `CC(C)(C)NC[C@H](O)COc1nsnc1N1CCOCC1`, the z-score was -0.39.

`O=C(O)CCC(=O)Nc1ccc(S(=O)(=O)Nc2nccs2)cc1` displayed a z-score of 2.12.

The compound `Cc1cc(C(C)(C)C)cc(C)c1CC1=NCCN1` came in with a z-score of -0.489.

With `CN(C)CCCN1c2ccccc2Sc2ccccc21`, the z-score came to 0.845.

As for `Nc1ccc(C(=O)O)c(O)c1`, the z-score is -0.574 and 0.166.

The compound `CC(=O)[C@H]1CC[C@H]2[C@@H]3CCC4=CC(=O)CC[C@]4(C)[C@H]3CC[C@]12C` yielded a z-score of -0.521.

Regarding `O=c1n(CCCN2CCN(c3cccc(Cl)c3)CC2)nc2ccccn12`, the z-score is -1.66.

`Cn1c(=O)c2c(ncn2CC(O)CO)n(C)c1=O` (stereo not given) registered a z-score of -0.712.

Compound `CC1(C)S[C@@H]2[C@H](NC(=O)Cc3ccccc3)C(=O)N2[C@H]1C(=O)O` registered a z-score of -1.24.

Take `CN(C)C(=O)Oc1ccc[n+](C)c1`: the z-score came to 0.159.

For `CCCOc1ccc2nc(NC(=O)OC)[nH]c2c1`, the z-score is 0.392.

On to `OC(CCN1CCCCC1)(c1ccccc1)C1CCCCC1` (stereo not given), for which the z-score was 1.69.

With `O=c1c(O)c(-c2ccc(O)cc2O)oc2cc(O)cc(O)c12`, the z-score turned out to be 0.679.

Compound `COC(=O)Nc1nc2ccc(C(=O)c3ccccc3)cc2[nH]1` displayed a z-score of -0.197.

`CCc1cccc2c3c([nH]c12)C(CC)(CC(=O)O)OCC3` (stereo not given) returned a z-score of 0.0959.

The compound `C[N+](C)(C)CCCCCCCCCC[N+](C)(C)C` returned a z-score of -0.124.

The compound `O=C(c1ccc(F)cc1)C1CCN(CCn2c(=O)[nH]c3ccccc3c2=O)CC1` came in with a z-score of 0.365.

The compound `CCN1CCN(C(=O)N[C@@H](C(=O)N[C@@H]2C(=O)N3[C@@H]2SC(C)(C)[C@@H]3C(=O)O)c2ccccc2)C(=O)C1=O` had a z-score of -0.264.

In turn, `Cc1ncc([N+](=O)[O-])n1CCO` returned a z-score of -1.84.

The same test, now with this note: HeLa MKP-3 transfected, phospho-Erk imaging KS statistic; measured here: nuclear pErk red intensity z-score; at 10 µM; stronger effect = higher value; cells stimulated with TPA for 15 min.
As for `CN1Cc2c(N)cccc2C(c2ccccc2)C1` (stereo not given), the z-score was found to be 1.7.

For `Cc1cn([C@H]2C=C[C@@H](CO)O2)c(=O)[nH]c1=O`, the z-score was -0.244.

`COC(=O)c1ccc(N2C(=O)CC(N3CCN(C(=O)c4ccco4)CC3)C2=O)cc1` (stereo not given) displayed a z-score of -0.968.

In turn, `C[C@H]1C[C@H]2[C@@H]3CCC4=CC(=O)C=C[C@]4(C)[C@@]3(Cl)[C@@H](O)C[C@]2(C)[C@@]1(O)C(=O)CO` had a z-score of -0.321.

As to `CCCC1O[C@@H]2C[C@H]3[C@@H]4CCC5=CC(=O)C=C[C@]5(C)[C@H]4[C@@H](O)C[C@]3(C)[C@]2(C(=O)CO)O1` (stereo not given in full), the z-score was -0.405.

Take `CNCCC(Oc1ccc(C(F)(F)F)cc1)c1ccccc1` (stereo not given): the z-score was 0.581.

Regarding `Clc1ccc(Cn2c(CN3CCCC3)nc3ccccc32)cc1`, the z-score worked out at 0.417.

For the compound `CC(C)NCC(O)COc1ccc(CC(N)=O)cc1` (stereo not given), the z-score is -0.441.

In the case of `CC(C)C[C@H]1C(=O)N2CCC[C@H]2[C@]2(O)O[C@](NC(=O)[C@@H]3C=C4c5cccc6[nH]c(Br)c(c56)CC4N(C)C3)(C(C)C)C(=O)N12` (stereo not given in full), the z-score was determined as 0.764.

`CCOC(=O)c1cc2c(=O)n3cccc(C)c3nc2n(CCc2ccccc2)c1=N` had a z-score of 0.78.

For `CC(=O)OCC1=C(C(=O)O)N2C(=O)[C@@H](NC(=O)Cc3cccs3)[C@H]2SC1`, the z-score was -0.555.

In the case of `Cc1cccc(Nc2ccccc2C(=O)O)c1C`, the z-score was -0.849.

The compound `CC(COc1ccccc1)N(CCCl)Cc1ccccc1` (stereo not given) came in with a z-score of -1.5.

The compound `Cc1cc(C)nc(NS(=O)(=O)c2ccc(N)cc2)n1` gave a z-score of -0.14.

`COc1cc(C2C(C#N)=C(N)Oc3cc(N)ccc32)cc(OC)c1OC` (stereo not given) displayed a z-score of -0.643.

Turning to `CN(C)CCCC1(c2ccc(F)cc2)OCc2cc(C#N)ccc21` (stereo not given), the z-score was 2.05.

Regarding `CCCc1cc(=O)[nH]c(=S)[nH]1`, the z-score was -0.798.

For the compound `CN(C)CCOC(C)(c1ccccc1)c1ccccn1` (stereo not given), the z-score is -0.829.

Compound `CCCCNC(=O)NS(=O)(=O)c1ccc(C)cc1` displayed a z-score of -1.78.

`CC(=O)[C@@]1(O)CC[C@H]2[C@@H]3C[C@H](C)C4=CC(=O)C=C[C@]4(C)[C@@]3(F)[C@@H](O)C[C@@]21C`: the z-score amounted to 1.25.

Regarding `O=C1NC(=O)C(c2ccccc2)(c2ccccc2)N1`, the z-score was -1.03.

Consider `CC(C)(C)NC[C@H](O)COc1nsnc1N1CCOCC1`, for which the z-score amounted to 1.55.

Take `O=C(O)CCC(=O)Nc1ccc(S(=O)(=O)Nc2nccs2)cc1`: the z-score is 1.88.

Turning to `Cc1cc(C(C)(C)C)cc(C)c1CC1=NCCN1`, the z-score was -0.727.

In turn, `CN(C)CCCN1c2ccccc2Sc2ccccc21` returned a z-score of -0.156.

For the compound `Nc1ccc(C(=O)O)c(O)c1`, the z-score is 0.314 and -1.51.

For `CC(=O)[C@H]1CC[C@H]2[C@@H]3CCC4=CC(=O)CC[C@]4(C)[C@H]3CC[C@]12C`, the z-score is -0.268.

In the case of `O=c1n(CCCN2CCN(c3cccc(Cl)c3)CC2)nc2ccccn12`, the z-score came to 0.38.

`Cn1c(=O)c2c(ncn2CC(O)CO)n(C)c1=O` (stereo not given) yielded a z-score of 0.659.

Consider `CC1(C)S[C@@H]2[C@H](NC(=O)Cc3ccccc3)C(=O)N2[C@H]1C(=O)O`, for which the z-score is -1.04.

As to `CN(C)C(=O)Oc1ccc[n+](C)c1`, the z-score was determined as 0.378.

As to `CCCOc1ccc2nc(NC(=O)OC)[nH]c2c1`, the z-score was -0.582.

Turning to `OC(CCN1CCCCC1)(c1ccccc1)C1CCCCC1` (stereo not given), the z-score was -1.17.

For `O=c1c(O)c(-c2ccc(O)cc2O)oc2cc(O)cc(O)c12`, the z-score turned out to be 0.0465.

For the compound `COC(=O)Nc1nc2ccc(C(=O)c3ccccc3)cc2[nH]1`, the z-score was -0.901.

`CCc1cccc2c3c([nH]c12)C(CC)(CC(=O)O)OCC3` (stereo not given) came in with a z-score of -0.905.

Consider `C[N+](C)(C)CCCCCCCCCC[N+](C)(C)C`, for which the z-score is -0.205.

As for `O=C(c1ccc(F)cc1)C1CCN(CCn2c(=O)[nH]c3ccccc3c2=O)CC1`, the z-score was 0.163.

Compound `CCN1CCN(C(=O)N[C@@H](C(=O)N[C@@H]2C(=O)N3[C@@H]2SC(C)(C)[C@@H]3C(=O)O)c2ccccc2)C(=O)C1=O` returned a z-score of -1.18.

`Cc1ncc([N+](=O)[O-])n1CCO`: the z-score came to 1.07.
